# Among all 69,000 compounds or so, about 8,600 (12%) showed an effect of 50% or more. This excerpt belongs to a sample that is enriched for strong results.
# Tested on: Plasmodium berghei
# Experiment: Screen against P. berghei liver stage (PbLuc), transformed with Luciferase, at 10uM
# Type: functional, HepG2
# Details: tested at 10 uM
row,Structure (SMILES),INHIBITION [%]
1,CCC(=O)Nc1cccc(OCC(=O)N[C@@H]2C[C@@H]3CC[C@H]2C3)c1,-23.4
2,Cn1nnc2c1CCN(CC1CC1)C2COCc1ccccc1 (centres undefined),39.8
3,COCC1CN(C(=O)CC2Cc3ccccc3C2)Cc2c1cnn2C (centres undefined),59
4,CCC1=N[C@@]2(CC[C@@H]3CN(Cc4ccccc4F)C[C@@H]32)C(=O)N1,10.5
5,CNC(=O)CN1CCC(c2nn(C)c(=O)n2-c2ccccc2)CC1,53.7
6,Nc1nc2c(c(NC(Cn3cccn3)c3ccccc3)n1)CCNCC2 (centres undefined),75.5
7,COc1cc(F)c(NC(=O)N(C)CCNC(=O)N(C)C)cc1F,36.3
8,O=C(NCc1cccnc1N1CCCCC1)c1ccc2cc[nH]c2c1,2.7
9,O=C(NC1CC2(CCN(CCO)CC2)c2ccccc21)c1ccsc1 (centres undefined),27.5
10,CN(C)C[C@H]1OC[C@@H]2CN(C(=O)NCc3cccc(F)c3)CC[C@@H]21,24.9
11,Cc1nc(C2(O)CCCNCC2)sc1CCOc1ccccc1 (centres undefined),49.6
12,CCN1CCCC1CN(Cc1cc[nH]n1)CC1CCN(CCOC)CC1 (centres undefined),45
13,CC(C)(C)n1ncc2c1CCCC2NCc1cccc(C(N)=O)c1 (centres undefined),-8.4
14,C[C@@H]1CN(Cc2c[nH]c(CC3CCCC3)n2)CC[C@]1(C)O,15
15,COCCn1ccc2ccc(C(=O)N3CCN(C(C)=O)CC3)cc21,10.5
16,CC(C)C[C@@H](C(N)=O)n1cc(-c2cncnc2)nn1,12.8
17,CC(=O)Nc1nc(C(=O)N2CCCC(c3cc(C)[nH]n3)C2)cs1 (centres undefined),22.3
18,COc1cc(F)c(NC(=O)N(C)Cc2cc(C)on2)cc1F,52.6
19,Cc1ccc(O)c(C(=O)N2CCC3(CCCNC3)C2)c1 (centres undefined),42.1
20,Cc1cc(=O)n2ncnc2n1CC(O)c1ccccc1 (centres undefined),62.9
21,Cn1c(=O)c2sccc2n(CC(=O)Nc2cccc(Cl)c2)c1=O,-25.5
22,COc1cc(C(=O)Nc2nc(C)no2)cc(Cl)c1OC,77
23,Cc1cccc(N2CCN(CCC(=O)NCc3nnc[nH]3)CC2)c1,-10.6
24,COC[C@@]12CC[C@@H](N3CCOCC3)C[C@H]1CCN(c1nc(CO)cs1)C2,15.8
25,Cc1cc(C2CCCCN2C(=O)CN2C(=O)OC(C)(C)C2=O)no1 (centres undefined),47.2
26,CC(=O)Nc1nc(C2CCN(C(=O)Cc3ccccc3)CC2)cs1,0.301
27,CNC(=O)NC(=O)C(C)N1CCN(C2CCCC2)CC1 (centres undefined),28.7

row,Structure (SMILES),INHIBITION [%]
1,CN(C)c1cc(C(=O)NCc2cccnc2-n2cncn2)ccn1,83.7
2,Cc1cc(C)c(N(CC(O)CNCc2ccccc2)S(C)(=O)=O)c(C)c1 (centres undefined),35.1
3,CCn1c(CC2CCN(S(=O)(=O)c3cccc(C)c3)CC2)nn(C)c1=O,37.4
4,CCS(=O)(=O)CCNC(=O)C1(c2cccc(Cl)c2)CC1,44.8
5,COC(=O)c1cccn1C1CCN(C(=O)c2c(C)noc2C)CC1,36.1
6,CCc1c(C(=O)O)nnn1-c1cc(C)ccc1C,-7.83
7,O=C([C@@H](O)Cc1ccccc1)N1CCCn2cncc2C1,18.6
8,Cc1cccc2sc(NC(=O)CN3CCC(C)CC3)nc12,14.1
9,CCOC(=O)C1CCN(c2cc(C(=O)N3CCOCC3)nc(C)n2)CC1,62.9
10,CCC(O)CN1CCN(C(=O)c2sccc2C2CC2)CC1 (centres undefined),19.5
11,Cc1nnc(C(C)N2CCc3[nH]c4ccccc4c3C2)o1 (centres undefined),32
12,CCC(=O)Nc1ccc2c(ccn2CC(=O)N(CC)CC)c1,8.4
13,CCO[C@H]1CO[C@@]2(CCCN(Cc3nc(C)cs3)C2)C1,11.8
14,O=C(O)c1c(-c2cncnc2)ncc2c1CCN(Cc1cccnc1)C2,96.1
15,N#Cc1ccc(F)c(CN2CCCCC2Cn2cccn2)c1 (centres undefined),-36.1
16,Cc1oc(C)c(C(=O)N2CCN(Cc3cscn3)CC2)c1C,-63.3
17,Cc1nc(CN2CCO[C@@H]3CN(Cc4cccs4)C[C@@H]3C2)cs1,37.3
18,CCOC(=O)c1nc(COc2c(C)occc2=O)no1,41.7
19,CCC(CO)NCc1ccc(-c2ccc(Cl)cc2)o1 (centres undefined),17.7
20,Cc1ccc2nnc(C(=O)NCCCn3cccn3)nc2c1,26.8
21,O=C(Cn1c(=O)n(Cc2ccco2)c2ncccc21)NC1CCCC1,48.6
22,CCc1nnc(CN(CC)C(=O)C2CC(=O)N(CC)C2)o1 (centres undefined),39.1
23,Cc1cccc(-c2noc(CN3CCC(N4CCNC4=O)CC3)n2)c1,41.1
24,CC(C)(C)C(=O)c1ccsc1NC(=O)CCNC(=O)c1ccco1,75.8
25,CN(C(=O)Cc1coc(-c2ccccc2)n1)C1(C#N)CCC1,78.3
26,CCOc1ccc(Cl)c(C(=O)N2CCCSCC2)n1,18.2
27,CCN(C)C[C@@H]1CN(S(=O)(=O)c2cccc(C#N)c2)C[C@@H]1CO,36.2
